Test results reported in PubChem BioAssay.
Calls of active or inactive are those of the source.

What was measured:
[1] = tested on: PRMT1 (protein arginine N-methyltransferase 1); assay: small molecules binding arginine methyltransferase PRMT1 – biochemical, small-molecule microarray, 635 nm fluorescence, primary screen (AID 1088); settings: higher = more signal;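 further: binding of Prmt1 protein to compounds spotted on small-molecule microarray slides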
[2] = growth effects on S. cerevisiae YJM789 – YJM789 clinical isolate, OD600, 24 h, basal, primary screen (AID 1089); settings: higher = more signal, called active from +8 up or from −8 down;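 further: growth of clinical yeast isolate S. cerevisiae YJM 789 seeded 1000 cells per well; test concentration not given here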
[3] = S. pombe growth modifiers, basal conditions – strain 972, OD600, 24 h, no modulator, primary screen (AID 1090);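 further: basal condition with compound alone and no growth modifier present; test concentration not given here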; settings: S. pombe 972 growth, higher = more signal, called active from +8 up or from −8 down
[4] = budding yeast growth modifiers under rapamycin – strain BY4716, OD600, 96 h, primary screen (AID 1091); further: test concentration not given here; settings: S. cerevisiae BY4716 + rapamycin, higher = more signal, called active from +8 up or from −8 down
[5] = target: Torsin-1A-interacting protein 2 (Homo sapiens) (UniProt Q8NFQ8); assay: small molecules binding lysate-expressed LULL1 – cell lysate, human LULL1 lysate, 635/667 nm fluorescence, primary screen (AID 1092); settings: small-molecule microarray, hLULL1 lysate binding, 635 nm fluorescence; higher = more signal;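 further: probe is lysate of COS7 cells overexpressing human LULL1; score merges per-feature 667 nm fluorescence with signal-to-noise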
[6] = optical density change of DRC41 E. coli – strain DRC41, OD650, 24 h, E. coli filamentation project, primary screen (AID 1093);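 further: MC1000 strain lacking acrAB efflux and sulA so SOS filamentation is blocked; test concentration not given here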; settings: E. coli DRC41 growth, higher = more signal, called active from +8 up or from −8 down
[7] = probe aLefty2 binding to arrayed compounds – biochemical, biotinylated probe, 635/667 nm fluorescence, primary screen (AID 1094); settings: small-molecule microarray, higher = more signal;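 further: score merges spot fluorescence near 667 nm with spot signal-to-noise ratio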
[8] = tested on: Noggin (protein binding on small-molecule microarray); assay: small molecules binding Noggin protein – biochemical, 635/667 nm fluorescence, primary screen (AID 1095); settings: 635 nm fluorescence, higher = more signal;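 further: score merges 667 nm feature fluorescence with signal to noise over triplicate slides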
[9] = target: Neurogenic locus notch homolog protein 3 (Homo sapiens) (UniProt Q9UM47); assay: small molecules binding NOTCH3 protein – biochemical, 635/667 nm fluorescence, primary screen (AID 1096); settings: small-molecule microarray, 635 nm fluorescence, higher = more signal
[10] = probe aEGFR binding to arrayed compounds – biochemical, biotinylated probe, 635/667 nm fluorescence, primary screen (AID 1097); settings: small-molecule microarray, higher = more signal;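 further: probe is a biotinylated anti-EGFR antibody binding compounds printed on slides; score combines fluorescence near 667 nm and signal to noise of each spot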
[11] = tested on: Plasmodium falciparum Sir2 (PF13_0152, Sir2A); assay: Plasmodium falciparum Sir2A binding compounds – biochemical, small-molecule microarray, 635 nm fluorescence, primary screen (AID 1098); settings: fluorescence 635 nm, higher = more signal;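 further: score merges spot fluorescence intensity with its signal-to-noise ratio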
[12] = probe aDKK1 binding to arrayed compounds – biochemical, biotinylated probe, 635/667 nm fluorescence, primary screen (AID 1099); settings: small-molecule microarray, higher = more signal;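 further: score merges 667nm spot fluorescence with signal to noise across triplicate slides; reference of the scale not given here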
[13] = probe aCHRDL2 binding to arrayed compounds – biochemical, biotinylated probe, 635/667 nm fluorescence, primary screen (AID 1100); settings: small-molecule microarray, higher = more signal
[14] = change in splice reporter luminescence, either direction, cell-based, HEK293, spliceosome inhibition project, primary screen (AID 1101); settings: HEK293 splicing luciferase reporter, 24 h, higher = more signal, called active from +8 up or from −8 down;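 further: HEK293 cells carrying a splicing-competent luciferase reporter gene; test concentration not given here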
[15] = target: Fibroblast growth factor 10 (Homo sapiens) (UniProt O15520); assay: compounds binding fibroblast growth factor 10 – biochemical, small-molecule microarray, 635 nm fluorescence, primary screen (AID 1102); settings: FGF10 binding, fluorescence 635 nm, higher = more signal
[16] = tested on: glycogen synthase kinase-3 (GSK3A per assay name; protocol says GSK3B); assay: compounds binding glycogen synthase kinase-3 – biochemical, small-molecule microarray, 635 nm fluorescence, GSK3A, primary screen (AID 1103); settings: fluorescence 635 nm, higher = more signal; further: the record names both GSK3A and GSK3B
[17] = target: Epidermal growth factor receptor (Homo sapiens) (UniProt P00533); assay: compounds binding epidermal growth factor receptor – biochemical, small-molecule microarray, 635 nm fluorescence, primary screen (AID 1104); settings: EGFR binding, higher = more signal;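 further: score merges 667 nm emission intensity with spot signal to noise over triplicate slides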
[18] = target: Follistatin-related protein 3 (Homo sapiens) (UniProt O95633); assay: compounds binding follistatin-related protein 3 – biochemical, small-molecule microarray, 635 nm fluorescence, primary screen (AID 1105); settings: FSTL3 binding, higher = more signal;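 further: score merges emission near 667 nm and signal to noise per printed spot across three slides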
[19] = target: Dickkopf-related protein 1 (Homo sapiens) (UniProt O94907); assay: small molecules binding DKK1 protein – biochemical, small-molecule microarray, 635 nm fluorescence scan, primary screen (AID 1106); settings: higher = more signal;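 further: score merges emission near 667 nm with signal to noise over three replicate slides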
[20] = tested on: Inhibin beta A chain (activin A); assay: small molecules binding activin A – biochemical, small-molecule microarray, 635 nm fluorescence scan, primary screen (AID 1107); settings: INHBA, higher = more signal;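 further: mouse activin A protein probed at 4.33 µg/mL on printed slides; score merges bound-protein fluorescence near 667 nm with spot signal-to-noise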

Sequence of Follistatin-related protein 3 (Homo sapiens) (O95633 whole entry, looked up): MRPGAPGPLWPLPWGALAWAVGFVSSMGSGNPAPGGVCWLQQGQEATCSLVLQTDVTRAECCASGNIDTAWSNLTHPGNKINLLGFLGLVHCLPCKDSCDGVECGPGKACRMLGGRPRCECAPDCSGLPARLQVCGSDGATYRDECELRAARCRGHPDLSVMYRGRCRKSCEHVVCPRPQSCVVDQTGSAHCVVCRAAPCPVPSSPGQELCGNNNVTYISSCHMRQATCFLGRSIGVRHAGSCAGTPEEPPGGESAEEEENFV
Sequence of Epidermal growth factor receptor (Homo sapiens) (P00533 whole entry, looked up): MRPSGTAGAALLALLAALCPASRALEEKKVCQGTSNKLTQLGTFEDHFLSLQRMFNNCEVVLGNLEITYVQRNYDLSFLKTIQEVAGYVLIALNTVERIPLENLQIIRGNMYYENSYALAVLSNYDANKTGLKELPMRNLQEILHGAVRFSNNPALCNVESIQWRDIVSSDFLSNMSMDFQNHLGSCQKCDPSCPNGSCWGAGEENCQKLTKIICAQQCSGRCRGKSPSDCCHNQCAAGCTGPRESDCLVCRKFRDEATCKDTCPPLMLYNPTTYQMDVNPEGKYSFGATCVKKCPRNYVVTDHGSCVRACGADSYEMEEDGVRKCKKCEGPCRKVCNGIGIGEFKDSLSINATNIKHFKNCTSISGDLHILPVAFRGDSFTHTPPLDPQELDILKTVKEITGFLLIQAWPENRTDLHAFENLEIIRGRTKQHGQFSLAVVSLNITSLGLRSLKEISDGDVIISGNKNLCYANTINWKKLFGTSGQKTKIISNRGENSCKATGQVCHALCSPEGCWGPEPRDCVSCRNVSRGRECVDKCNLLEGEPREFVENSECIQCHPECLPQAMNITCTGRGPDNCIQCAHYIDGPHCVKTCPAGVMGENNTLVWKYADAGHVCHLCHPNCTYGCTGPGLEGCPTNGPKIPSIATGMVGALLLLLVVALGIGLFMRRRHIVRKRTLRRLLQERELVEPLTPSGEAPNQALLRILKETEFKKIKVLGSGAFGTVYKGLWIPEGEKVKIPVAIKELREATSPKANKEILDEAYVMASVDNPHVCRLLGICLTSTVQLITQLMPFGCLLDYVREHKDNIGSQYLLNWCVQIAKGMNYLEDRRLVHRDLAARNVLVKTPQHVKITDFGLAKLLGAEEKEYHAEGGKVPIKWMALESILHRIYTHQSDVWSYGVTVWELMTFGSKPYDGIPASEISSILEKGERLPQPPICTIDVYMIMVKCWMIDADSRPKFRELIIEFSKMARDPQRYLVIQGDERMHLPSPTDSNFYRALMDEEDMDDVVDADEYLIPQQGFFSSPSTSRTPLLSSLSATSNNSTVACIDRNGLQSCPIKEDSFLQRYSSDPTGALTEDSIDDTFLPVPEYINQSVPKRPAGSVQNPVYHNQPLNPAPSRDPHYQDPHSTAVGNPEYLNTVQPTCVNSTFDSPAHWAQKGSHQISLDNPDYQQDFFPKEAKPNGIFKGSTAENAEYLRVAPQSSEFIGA
Sequence of Dickkopf-related protein 1 (Homo sapiens) (O94907 whole entry, looked up): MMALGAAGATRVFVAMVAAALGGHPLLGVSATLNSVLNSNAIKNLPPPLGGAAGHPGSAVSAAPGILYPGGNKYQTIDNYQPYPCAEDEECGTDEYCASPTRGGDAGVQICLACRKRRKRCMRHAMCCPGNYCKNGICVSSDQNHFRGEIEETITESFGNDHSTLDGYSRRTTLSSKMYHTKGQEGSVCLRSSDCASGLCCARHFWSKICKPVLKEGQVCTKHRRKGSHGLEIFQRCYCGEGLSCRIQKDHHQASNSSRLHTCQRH
Sequence of Torsin-1A-interacting protein 2 (Homo sapiens) (Q8NFQ8 whole entry, looked up): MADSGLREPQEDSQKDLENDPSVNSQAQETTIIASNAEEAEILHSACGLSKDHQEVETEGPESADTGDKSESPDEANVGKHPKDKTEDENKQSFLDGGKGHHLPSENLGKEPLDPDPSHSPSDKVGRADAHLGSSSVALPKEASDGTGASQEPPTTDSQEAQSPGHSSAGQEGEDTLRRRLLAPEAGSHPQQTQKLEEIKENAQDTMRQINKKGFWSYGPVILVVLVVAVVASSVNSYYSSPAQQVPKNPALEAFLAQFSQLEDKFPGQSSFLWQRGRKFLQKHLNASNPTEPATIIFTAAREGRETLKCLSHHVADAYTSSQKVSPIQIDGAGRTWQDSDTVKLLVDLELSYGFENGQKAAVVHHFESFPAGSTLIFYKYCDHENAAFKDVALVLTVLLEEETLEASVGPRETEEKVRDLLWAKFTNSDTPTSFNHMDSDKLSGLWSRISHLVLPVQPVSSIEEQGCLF
Sequence of Neurogenic locus notch homolog protein 3 (Homo sapiens) (Q9UM47 whole entry, looked up): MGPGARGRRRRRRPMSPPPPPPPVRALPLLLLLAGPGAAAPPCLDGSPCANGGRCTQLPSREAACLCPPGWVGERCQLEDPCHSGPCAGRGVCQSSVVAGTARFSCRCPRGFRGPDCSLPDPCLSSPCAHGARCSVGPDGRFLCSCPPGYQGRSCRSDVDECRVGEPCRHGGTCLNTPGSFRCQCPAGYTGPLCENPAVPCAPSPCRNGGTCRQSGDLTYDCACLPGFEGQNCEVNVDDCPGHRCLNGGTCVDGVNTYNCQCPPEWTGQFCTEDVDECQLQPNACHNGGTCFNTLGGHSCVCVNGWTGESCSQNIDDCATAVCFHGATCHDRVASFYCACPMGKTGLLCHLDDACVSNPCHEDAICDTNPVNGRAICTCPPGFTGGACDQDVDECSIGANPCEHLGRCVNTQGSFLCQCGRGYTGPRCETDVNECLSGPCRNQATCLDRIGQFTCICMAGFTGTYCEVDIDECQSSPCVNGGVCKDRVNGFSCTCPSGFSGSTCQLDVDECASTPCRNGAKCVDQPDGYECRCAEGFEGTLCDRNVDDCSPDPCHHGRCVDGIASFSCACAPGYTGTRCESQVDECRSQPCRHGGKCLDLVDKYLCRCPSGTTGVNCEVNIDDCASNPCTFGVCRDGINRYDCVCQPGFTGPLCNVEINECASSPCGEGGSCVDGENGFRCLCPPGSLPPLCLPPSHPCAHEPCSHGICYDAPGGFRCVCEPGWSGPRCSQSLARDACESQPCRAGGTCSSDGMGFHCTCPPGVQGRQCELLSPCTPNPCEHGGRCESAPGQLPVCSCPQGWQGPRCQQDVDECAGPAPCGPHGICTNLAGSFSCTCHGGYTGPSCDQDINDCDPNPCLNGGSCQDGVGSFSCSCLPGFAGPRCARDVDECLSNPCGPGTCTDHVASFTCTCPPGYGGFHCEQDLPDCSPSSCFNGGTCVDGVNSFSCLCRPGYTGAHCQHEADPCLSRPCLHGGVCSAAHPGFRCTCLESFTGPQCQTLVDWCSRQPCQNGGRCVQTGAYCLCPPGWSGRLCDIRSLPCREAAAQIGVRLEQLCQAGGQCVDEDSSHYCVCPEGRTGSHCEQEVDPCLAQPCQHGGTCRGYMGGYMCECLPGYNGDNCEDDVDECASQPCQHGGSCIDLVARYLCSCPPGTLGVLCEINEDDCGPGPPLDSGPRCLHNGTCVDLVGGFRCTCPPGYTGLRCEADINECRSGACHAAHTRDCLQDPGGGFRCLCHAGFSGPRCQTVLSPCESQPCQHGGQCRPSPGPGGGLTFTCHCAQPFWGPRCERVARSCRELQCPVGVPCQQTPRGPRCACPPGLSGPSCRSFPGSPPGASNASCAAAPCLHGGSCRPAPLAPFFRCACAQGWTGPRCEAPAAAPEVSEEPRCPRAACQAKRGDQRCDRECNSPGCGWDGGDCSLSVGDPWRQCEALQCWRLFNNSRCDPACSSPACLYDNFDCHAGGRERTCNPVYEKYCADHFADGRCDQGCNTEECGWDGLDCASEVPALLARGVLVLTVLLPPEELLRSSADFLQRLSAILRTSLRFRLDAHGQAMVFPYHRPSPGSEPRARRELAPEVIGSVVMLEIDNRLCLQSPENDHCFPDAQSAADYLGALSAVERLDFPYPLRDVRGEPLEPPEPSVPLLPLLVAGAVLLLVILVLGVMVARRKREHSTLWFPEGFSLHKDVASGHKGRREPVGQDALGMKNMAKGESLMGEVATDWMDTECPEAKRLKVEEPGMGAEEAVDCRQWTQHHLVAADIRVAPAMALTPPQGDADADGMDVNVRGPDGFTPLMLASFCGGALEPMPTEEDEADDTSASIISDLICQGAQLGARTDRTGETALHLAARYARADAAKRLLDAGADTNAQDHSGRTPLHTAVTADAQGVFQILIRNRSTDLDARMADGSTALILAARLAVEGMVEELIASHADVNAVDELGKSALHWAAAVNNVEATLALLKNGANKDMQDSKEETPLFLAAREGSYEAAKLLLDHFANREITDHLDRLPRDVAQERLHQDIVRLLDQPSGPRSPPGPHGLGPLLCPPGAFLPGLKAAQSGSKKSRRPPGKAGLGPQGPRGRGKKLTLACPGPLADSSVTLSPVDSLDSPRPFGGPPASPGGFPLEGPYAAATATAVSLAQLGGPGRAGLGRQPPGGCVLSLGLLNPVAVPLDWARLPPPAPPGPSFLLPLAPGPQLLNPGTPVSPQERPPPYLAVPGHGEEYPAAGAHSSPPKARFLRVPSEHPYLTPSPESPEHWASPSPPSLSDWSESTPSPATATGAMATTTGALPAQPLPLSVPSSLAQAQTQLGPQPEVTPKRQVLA
Sequence of Fibroblast growth factor 10 (Homo sapiens) (O15520 whole entry, looked up): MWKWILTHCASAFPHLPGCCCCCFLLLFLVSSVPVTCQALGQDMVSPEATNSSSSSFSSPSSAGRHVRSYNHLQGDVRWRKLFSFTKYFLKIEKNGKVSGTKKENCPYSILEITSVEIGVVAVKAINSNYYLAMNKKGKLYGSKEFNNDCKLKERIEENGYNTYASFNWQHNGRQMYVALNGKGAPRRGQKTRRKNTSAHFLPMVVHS

Compound	composite z-score [1]	z-score [2]	z-score [3]	z-score [4]	composite z-score [5]	z-score [6]	composite z-score [7]	composite z-score [8]	composite z-score [9]	composite z-score [10]	composite z-score [11]	composite z-score [12]	composite z-score [13]	z-score [14]	composite z-score [15]	composite z-score [16]	composite z-score [17]	composite z-score [18]	composite z-score [19]	composite z-score [20]
CC(C)(C)OC(=O)CC[C@@]1(C(=O)N2CCCCC2)N=C(c2ccc(OCCCO)cc2)O[C@@H]1c1ccccc1	1.54	-1.23 (inactive)	-0.76 (inactive)	-0.95 (inactive)	3.52	-0.223 (inactive)	0.0215	0.318	1.12	-0.0053	1.74	0.555	0.452	0.0826 (inactive)	1.46	1.3	0.197	0.858	-0.219	0.6
COc1ccc([Si](C)(C)[C@@H]2[C@@H](CCn3cc([C@H](O)c4ccccc4)nn3)O[C@]3(C(=O)N(Cc4cccc(N5CCC5=O)c4)c4ccccc43)[C@H]2C)cc1	-0.284	-0.442 (inactive)	1.23 (inactive)	2.14 (inactive)	0.167	-0.546 (inactive)	-0.0956	0.459	-0.468	-0.0267	0.647	-0.386	-0.0143	1.41 (inactive)	0.483	-0.502	0.0403	-0.304	0.589	0.521
COc1ccc([Si](C)(C)[C@@H]2[C@@H](CC(=O)N3Cc4ccccc4C[C@H]3CO)O[C@]3(C(=O)N(Cc4cccc(N5CCC5=O)c4)c4ccccc43)[C@H]2C)cc1	1.55	0.0342 (inactive)	0.589 (inactive)	1.59 (inactive)	1.95	-0.509 (inactive)	-0.0963	0.954	0.87	0.0227	1.22	-0.0652	0.119	-0.432 (inactive)	0.48	0.611	0.73	0.692	0.641	0.886
COC(=O)[C@]1(Cc2ccccc2)N=C(c2ccc(OCCCO)cc2)O[C@@H]1c1ccccc1N=[N+]=[N-]	1.52	-0.701 (inactive)	-1.01 (inactive)	24.6 (active)	1.82	-0.604 (inactive)	-0.0389	1.15	0.58	-0.0987	1.54	0.124	0.527	-1.56 (inactive)	0.79	0.519	-0.0527	0.257	-0.0949	0.796
CCCC=C(CCC)[C@@H](NS(=O)(=O)c1ccc(Cl)cc1)c1ccc(C(=O)OC)cc1	0.687	-0.288 (inactive)	0.745 (inactive)	-0.825 (inactive)	0.735	0.0177 (inactive)	0.0007	-0.392	-1.6	0.0219	0.456	0.113	-0.461	0.184 (inactive)	0.401	0.836	0.228	-0.445	0.291	0.28
